In PubChem BioAssay (NCI) one finds growth data, which are given here for 20 compounds.

Compounds without any hit were thinned out: in the full panel of roughly 83,000, 20% have a hit.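 Results are percent growth after 48 hours of single-concentration exposure. 100 means growth as in untreated cells, lower positive values show inhibition; negative values down to -100 show cell death.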 Values without a mark were called inactive. The source made the active and inactive calls. The calls were made as follows: active = growth percent below 10; inactive = the rest.

Holding throughout (experiment): NCI-60 one-dose screen, 48 h (100 = growth as untreated, 0 = no growth, -100 = all killed)
Details in all cases: 10 µM unless noted

Assay [1] deals with HCT-15 colon.
Assay [2] concerns HT29 colon.
For assay [3], the system named is SNB-75 CNS.
Assay [4] relates to SNB-19 CNS.
In assay [5] the test system is U251 CNS.
The test system of assay [6] is PC-3 prostate.
Assay [7] concerns SK-MEL-5 melanoma.
Assay [8] deals with UACC-62 melanoma.
In assay [9] the test system is LOX IMVI melanoma.
Assay [10] deals with SK-MEL-28 melanoma.

On to `CC(C)CCC[C@@H](C)[C@H]1CC[C@H]2[C@@H](Nc3ccc(O)cc3)CCC[C@]12C`, for which the growth in assay [1] was 70.8%; in [2], 89.5%; in [3], 75.8%; in assay [4] it was 111%; in [5] it was 91.8%; in assay [6] it was 33.5%. Besides, the growth in [7] was 97.9%; in assay [8], 76.5%; in assay [9], 34.7%; in assay [10], 97.9%.
`c1cc2ccc3cc2cc1CNCCOCCNCc1ccc2ccc(cc2c1)CNCCOCCNC3`: the growth in [1] was 96.7%; in assay [2] it was -34.3% (active); in assay [3] it was -98.7% (active); in assay [4], -21.8% (active); in [5], -20.4% (active); in assay [6], -38.1% (active). Moreover, the growth is 1.54% (active) in assay [7], -52.8% (active) in assay [8], -25.3% (active) in [9] and -8.69% (active) in assay [10].
For the compound `COc1cccc2c1C(=O)c1c(O)c3c(c(O)c1C2=O)CC(O)(/C(C)=N/NC(=O)CCCCC(=O)N/N=C(\C)C1(O)Cc2c(O)c4c(c(O)c2C(OC2CC(N)C(O)C(C)O2)C1)C(=O)c1c(OC)cccc1C4=O)CC3OC1CC(N)C(O)C(C)O1` (stereo not drawn), the growth is 13.8% [5 µM] in assay [1]; -68.9% [5 µM] (active) in assay [2]; -67.7% [5 µM] (active) in assay [3]; -8.14% [5 µM] (active) in assay [4]; 2.32% [5 µM] (active) in assay [5]; -40.4% [5 µM] (active) in assay [6]. In addition, the growth in assay [7] is -89% [5 µM] (active); in assay [8], -93% [5 µM] (active); in assay [9], 1.34% [5 µM] (active); in [10], -76.5% [5 µM] (active).
For `CC1CC2Oc3ccc(Cl)cc3C(=O)N2O1` (stereo not drawn), the growth is 99.2% in assay [1]; 105% in assay [2]; 101% in assay [3]; 112% in assay [4]; 108% in [5]; 102% in assay [7]. Moreover, the growth in assay [8] is 108%; in assay [9] it was 98.2%; in assay [10] it was 118%.
Regarding `CCCCCCCCCCN(CCCCCCCCCC)CC(=O)c1ccc2cc(Br)c3ccccc3c2c1`, the growth in assay [1] is 64.9%; in assay [2], 3.77% (active); in [3], 68.7%; in [4] it was 88%; in assay [5], -9.35% (active); in [7] it was 93.6%. The figures for the growth in assay [8], in [9] and in [10] were 93.9%, 21.6% and 113%, respectively.
With `COc1cccc(Nc2nccc(Nc3ccc4[nH]ncc4c3)n2)c1`, the growth was -26.6% (active) in assay [1]; -58.3% (active) in assay [2]; 30.3% in assay [3]; 24.1% in assay [4]; -93.7% (active) in assay [5]; -83.6% (active) in assay [7]. Further, the growth in assay [8] was -56.7% (active); in assay [9], -66.9% (active); in assay [10], -42.6% (active).
As to `CC1O[C@@H](OC2[C@H](OC(=O)/C=C/c3ccc(O)c(O)c3)C(COC3O[C@H](C)C(O)C(O)[C@@H]3O)O[C@@H](OCCc3ccc(O)c(O)c3)[C@H]2O)[C@@H](O)C(O)[C@H]1O` (stereo partly drawn), the growth is 100% in assay [1]; 100% in assay [2]; 85.7% in assay [3]; 107% in [4]; 99.4% in assay [5]; 103% in assay [7]. Also, the growth in assay [8] is 101%; in [9], 102%; in assay [10], 110%.
For `COc1cccc(C(=O)NCCNc2cc(-c3cn(-c4ccccc4)nc3-c3cccc(OC)c3)ccn2)c1`, the growth in [1] is 41.8%; in assay [2], 22.6%; in [3], 74.5%; in [4] it was 78%; in assay [5], 48.4%; in [7] it was 39.3%. Further, the growth in assay [8] was 55.1%; in [9], 62.1%; in [10], 80.2%.
For `COC(=O)[C@]12CC[C@@H](C)[C@H](C)[C@@H]1C1=CC[C@@H]3[C@@]4(C)C(C=O)=C[C@@](C)(CO)[C@@H]4[C@H](O)C[C@@]3(C)[C@]1(C)CC2`, the growth is -68.1% (active) in assay [1]; -37.7% (active) in assay [2]; 3.2% (active) in assay [3]; 24.4% in assay [4]; -19% (active) in assay [5]; -85.7% (active) in [7]. Moreover, the growth in assay [8] is -34.5% (active); in assay [9] it was -97.9% (active); in assay [10], -34.5% (active).
As for `Cc1ccc(NCCN(C)C)c2c(=O)c3ccccc3sc12`, the growth in [1] was 6.89% (active); in assay [2], -38.3% (active); in [3] it was 41.2%; in [4], 20.2%; in assay [5], 10.8%; in [7], -73.6% (active). In addition, the results for the growth in assay [8], in [9] and in assay [10] were -5.6% (active), -41.6% (active) and 2.84% (active), respectively.
Take `C=C1C(=O)O[C@H]2[C@H]1CC/C(COC(=O)C(=O)c1c[nH]c3ccccc13)=C\CC[C@@]1(C)O[C@@H]21`: the growth in [1] is -42.9% (active); in [2], -55.3% (active); in [3], -55% (active); in [4], 30.3%; in assay [5], -82.3% (active); in [7] it was -89.6% (active). Moreover, the growth in assay [8] was -82.2% (active); in assay [9], -81.1% (active); in [10], -54% (active).
Regarding `CC(C)=C[C@@H]1c2c(c3ccccc3n(C)c2=O)O[C@H]2c3c(c4ccccc4n(C)c3=O)OC(C)(C)[C@@H]12`, the growth in [1] is 65.4%; in assay [2], 77.9%; in assay [3], 60.6%; in [4], 99.2%; in assay [5] it was 84.5%; in assay [7] it was 61.5%. Besides, the growth in assay [8] was 65.6%; in [9], 67%; in assay [10], 104%.
With `O=C(NCCCNc1cc(-c2cn(-c3ccccc3)nc2-c2cccc(O)c2)ccn1)c1ccc(F)cc1`, the growth in [1] was -4.32% (active); in assay [2], 0.339% (active); in [3], 10.9%; in [4], 54.2%; in assay [5], 15.6%; in assay [7] it was -24.8% (active). For the same compound, the results for the growth in assay [8], in assay [9] and in assay [10] were -1.62% (active), 21.5% and -34.8% (active), respectively.
`Cc1nc2c(c(N3CCCc4ccccc43)n1)CCC2`: the growth is 4.84% (active) in [1]; 3.44% (active) in [2]; 20.4% in assay [3]; 40% in [4]; 7.57% (active) in assay [5]; -49% (active) in [7]. In addition, the growth is 24.3% in assay [8], 21.2% in assay [9] and 60.4% in assay [10].
`O=C(NCCNc1cc(-c2cn(-c3ccccc3)nc2-c2cccc(O)c2)ccn1)Nc1ccccc1`: the growth was 62.7% in assay [1]; 27.3% in assay [2]; 66.2% in assay [3]; 82.4% in assay [4]; 56.4% in assay [5]; 63.9% in assay [7]. Moreover, the figures for the growth in assay [8], in [9] and in [10] were 70%, 82.5% and 103%, respectively.
Regarding `N#Cc1nc2c(S(=O)(=O)c3ccc(Cl)cc3)c(N)n(Nc3cccc(Cl)c3)c2nc1C#N`, the growth is 91.2% in assay [1]; 69.5% in [2]; 55.9% in [3]; 64.6% in assay [4]; 40% in assay [5]; 42.8% in assay [7]. Moreover, the growth is 49.2% in assay [8], 61.3% in assay [9] and 26.1% in assay [10].
For `COc1ccc(/C=N/C2=C(C#N)C(c3ccc(OC)cc3)c3ccc4ccccc4c3O2)cc1` (stereo not drawn), the growth in assay [1] is 44.3%; in [2] it was 123%; in [3], 45.5%; in [4] it was 80%; in assay [5] it was 84.5%; in assay [7], 70.4%. Further, the values for the growth in [8], in [9] and in assay [10] were 57.8%, 72.6% and 79.7%, respectively.
For `COc1ccc(NC(=O)CSc2nc(C)c(C(C)=O)n2-c2ccc(Cl)cc2)cc1`, the growth in [1] was 78.4%; in assay [2], 84.2%; in assay [3] it was 84.7%; in assay [4], 90.9%; in [5], 105%; in assay [7] it was 93.7%. Further, the growth was 70.2% in assay [8], 91% in assay [9] and 91.7% in assay [10].
In the case of `Cc1ccc2[nH]c(=O)c3c(c2c1)OC(N)=C(C#N)C31c2cc(Br)ccc2-c2ccc(Br)cc21`, the growth in [1] was 45.4%; in assay [2], 39.7%; in [3], 70%; in [4] it was 62.5%; in [5], 72.6%; in assay [7], 56%. For the same compound, the growth in [8] was 49.5%; in assay [9] it was 63%; in [10], 66.8%.
As for `COc1ccc2c(c1)C(=O)/C(=C/c1ccc(OCC(=O)Nc3nccs3)cc1)O2`, the growth is 76.2% in assay [1]; 3.69% (active) in assay [2]; -90.7% (active) in [3]; 78.6% in assay [4]; 4.62% (active) in assay [5]; 100% in assay [7]. Further, the results for the growth in assay [8], in assay [9] and in [10] were 74.2%, -58.2% (active) and 103%, respectively.
